The source of these data is PubChem BioAssay AID2330 (Broad Institute, 2010).

Molecules are shown by their SMILES. The whole screen tested about 37,000 compounds, of which about 2,800 (7.6%) were called active. Not shown: some 1% with an inconclusive outcome. This is one part of a sample in which actives are shown more often than they occur. Values without a mark were called inactive. No stated cut-off is given here; in the data, active means inhibition above about 80%; inconclusive means no clear call, values can overlap the other calls; inactive means below that.

This test can be described thus: NOMO-1 AML cell viability reduction, primary screen, STK33 inhibitor project, CellTiter-Glo luminescence (AID 2330). Particulars: NOMO-1 AML viability, 72 h, active compounds read high, concentration not given here. Background: In ATP-based viability assays light output follows the ATP content of the culture.
A word on the inhibition: it is the relative decrease from the control value, in per cent. As for `COC(=O)c1c(-c2cccnc2)csc1NC(=O)c1cc(-c2ccc(C)o2)nc2ccccc12`, the inhibition is 86.9% (active).
The value for `O=C(Cn1cc(C(=O)C2CC2)c2ccccc21)Nc1ccccc1Cl` was 3.17%.
For `O=C(c1ccccc1)c1cnn(-c2ccc(Cl)cc2)n1`, the inhibition is 18.2%.
Regarding `COc1ccc(C)c(Cn2c(-c3nonc3N)nc3ccccc32)c1`, the inhibition was 112% (active).
For `O=C(CSc1nnc(-c2cccs2)n1-c1ccccc1Cl)Nc1cccc(C(=O)O)c1`, the inhibition is -8.58%.
The value for `C[C@@H]1CN([C@H](C)CO)C(=O)c2cccc(NS(=O)(=O)c3cn(C)cn3)c2O[C@H]1CN(C)Cc1ccc(C(=O)O)cc1` was -16.7%; that for `C[C@H](CO)N1C[C@H](C)[C@@H](CN(C)Cc2ccc3c(c2)OCO3)Oc2ccc(NC(=O)Nc3ccc(F)cc3)cc2C1=O` was -1.77%.
Regarding `C[C@@H]1CN([C@H](C)CO)C(=O)Cc2cc(NS(=O)(=O)c3ccc(Cl)cc3)ccc2O[C@@H]1CN(C)S(=O)(=O)c1ccc(Cl)cc1`, the inhibition was 19.9%.
With `COc1ccc(CN(C)C[C@H]2Oc3ccc(NS(=O)(=O)c4ccc(Cl)cc4)cc3CC(=O)N([C@@H](C)CO)C[C@H]2C)cc1`, the inhibition was 40.8%.
The value for `COc1ccc(CN(C)C[C@H]2Oc3ccc(NS(=O)(=O)c4c(C)noc4C)cc3CC(=O)N([C@H](C)CO)C[C@H]2C)cc1` was 5.72%.
The value for `Cc1cc(C)n2nc(SCC(=O)Nc3ccccc3[N+](=O)[O-])nc2n1` was 4.39%.
Then `Cc1ccc(S(=O)(=O)N(C)C[C@H]2OCCCC[C@@H](C)Oc3ccc(NS(C)(=O)=O)cc3C(=O)N([C@H](C)CO)C[C@@H]2C)cc1`, with 20.5%; and `CC[C@]1(O)C[C@@H]2CN(CCc3c([nH]c4ccccc34)[C@@](C(=O)OC)(c3cc4c(cc3OC)N(C)[C@H]3[C@@](O)(C(=O)OC)[C@H](OC(C)=O)[C@]5(CC)C=CCN6CC[C@]43[C@@H]65)C2)C1`, with 112% (active).
With `Cc1noc(C)c1NC(=O)Nc1cccc2c1O[C@@H](CN(C)CC1CCCCC1)[C@H](C)CN([C@@H](C)CO)C2=O`, the inhibition is -7.61%.
Take `COc1ccc2nc3c(nc2c1)C(=O)c1ccccc1C3=O`: the inhibition was 29.2%.
Then `COC(=O)c1ccc(NC(=O)CSc2nc(-c3ccccc3)c(-c3ccccc3)[nH]2)cc1`, with 102% (active).
Then `C[C@H]1CN([C@@H](C)CO)C(=O)Cc2cc(NC(=O)NC3CCCCC3)ccc2O[C@@H]1CN(C)Cc1ccc(Oc2ccccc2)cc1`, with 94.9% (active).
The value for `COc1ccc(OC)c(NC(=O)Cn2cc(C(=O)C3CC3)c3ccccc32)c1` was -2.38%.
Consider `C[C@@H]1CN([C@H](C)CO)C(=O)Cc2cc(NC(=O)CCCN(C)C)ccc2O[C@@H]1CN(C)Cc1ccc(Oc2ccccc2)cc1`, for which the inhibition was 19.5%.
Then `C[C@@H]1CN([C@H](C)CO)C(=O)Cc2cc(NC(=O)Cn3cnnn3)ccc2O[C@H]1CN(C)Cc1ccc(C(F)(F)F)cc1`, with -4.05%; and `C[C@H](CO)N1C[C@H](C)[C@@H](CN(C)Cc2ccccc2)Oc2ccc(NC(=O)Nc3ccc4c(c3)OCO4)cc2C1=O`, with 1.03%.
Take `C[C@@H]1CN([C@H](C)CO)C(=O)c2cccc(NS(=O)(=O)c3ccc(Cl)cc3)c2O[C@@H]1CN(C)CC1CC1`: the inhibition was 0.793%.
Then `C[C@@H]1CN([C@H](C)CO)C(=O)Cc2cc(NC(=O)Nc3ccc4c(c3)OCO4)ccc2O[C@@H]1CN(C)Cc1ccc(C(=O)Nc2ccccc2N)cc1`, with 96.7% (active).
With `Cc1cc2c(=O)n(C)c(SCC(=O)c3cc4ccccc4o3)nc2s1`, the inhibition was -4.22%.
Then `COc1ccc(C(C)=O)cc1CSc1nnc(-c2ccc(Br)cc2)n1-c1ccccc1`, with 15.8%.
Then `Cc1ccc(S(=O)(=O)N(C)C[C@H]2Oc3ccc(NS(C)(=O)=O)cc3CC(=O)N([C@@H](C)CO)C[C@H]2C)cc1`, with 1.2%.
The value for `COc1ccccc1NC(=O)CCC(=O)c1ccc(C)cc1` was 29.1%; that for `COc1ccc(NC(=O)Nc2ccc3c(c2)C(=O)N([C@@H](C)CO)C[C@H](C)[C@@H](CN(C)C(=O)NC2CCCCC2)O3)cc1` was -2.68%; that for `CCCCCCc1ccc(O)cc1O` was 108% (active).
Take `C[C@@H]1CN([C@@H](C)CO)C(=O)c2cccc(NC(=O)Nc3ccc(F)cc3)c2O[C@@H]1CN(C)C(=O)Nc1ccccc1`: the inhibition was 35.8%.
In the case of `O=C1c2ccccc2C(=O)C1c1cc(=O)[nH]c2c1ccc1ccccc12`, the inhibition was 11.8%.
Then `O=C(CC1SC(=NC2CC3C=CC2C3)NC1=O)Nc1ccccc1Cl` (stereo not given), with 8.48%.
The value for `C[C@@H]1CN([C@H](C)CO)C(=O)Cc2cc(NS(C)(=O)=O)ccc2O[C@H]1CN(C)S(=O)(=O)c1ccccc1` was -9.84%; that for `C=CCn1c(=O)c(C(=O)NCc2ccccn2)c(O)c2ccccc21` was -12.4%; that for `Cc1cc(C(=O)Nc2cccc3c2O[C@@H](CN(C)Cc2ccc(C(=O)O)cc2)[C@H](C)CN([C@@H](C)CO)C3=O)n(C)n1` was 0.233%.
The value for `Cc1ccc([N+](=O)[O-])cc1NC(=O)CSC1=NCCS1` was 21.4%.
In the case of `Cc1ccc(S(=O)(=O)N(C)C[C@@H]2Oc3c(NC(=O)Nc4c(C)noc4C)cccc3C(=O)N([C@@H](C)CO)C[C@@H]2C)cc1`, the inhibition is 22.7%.
Then `O=C(OCC1OC(Oc2ccc(O)cc2COC(=O)C2(O)C(O)CCC(O)C2O)C(O)C(O)C1O)c1ccccc1` (stereo not given), with 17%; and `COc1ccc(S(=O)(=O)Nc2ccc3c(c2)CC(=O)N([C@H](C)CO)C[C@H](C)[C@H](CN(C)Cc2ccc(C(F)(F)F)cc2)O3)cc1`, with 125% (active); and `Cc1cc(C(=O)Nc2cccc3c2O[C@@H](CN(C)Cc2ccncc2)[C@@H](C)CN([C@@H](C)CO)C3=O)n(C)n1`, with 19.4%.
Consider `C[C@H]1CN([C@@H](C)CO)C(=O)c2cc(NC(=O)Cc3cn(C)c4ccccc34)ccc2O[C@H]1CN(C)Cc1ccc(Cl)c(Cl)c1`, for which the inhibition is 84% (active).
Then `COC(=O)Nc1nc2ccc(Sc3ccccc3)cc2[nH]1`, with 114% (active); and `C[C@@H]1CN([C@H](C)CO)C(=O)c2cc(NC(=O)Nc3ccc(C(F)(F)F)cc3)ccc2O[C@H]1CN(C)C(=O)Nc1ccccc1`, with 24.7%; and `Cc1cc(=O)oc2cc(OCc3cccc(F)c3)ccc12`, with 25.5%.
As to `C[C@@H]1CN([C@@H](C)CO)C(=O)Cc2cc(NC(=O)C3CCCCC3)ccc2O[C@@H]1CN(C)C(=O)Nc1ccc(C(F)(F)F)cc1`, the inhibition is 37.5%.
The value for `Cc1cc(C(=O)Nc2cccc3c2O[C@@H](CN(C)C(=O)Nc2ccc4c(c2)OCO4)[C@H](C)CN([C@@H](C)CO)C3=O)n(C)n1` was 11.4%; that for `C[C@H]1CN([C@@H](C)CO)C(=O)c2cc(NC(=O)Cc3cn(C)c4ccccc34)ccc2O[C@@H]1CN(C)Cc1ccc(Cl)c(Cl)c1` was 87.6% (active); that for `COc1ccc(NC(=S)SC)cc1OC` was 87.2% (active).
The value for `Cc1ccc(S(=O)(=O)Nc2ccc3c(c2)C(=O)N([C@@H](C)CO)C[C@@H](C)[C@@H](CN(C)Cc2ccncc2)O3)cc1` was 22.8%; that for `COc1ccc(C(=O)CSc2nc3ccc(OC)cc3[nH]2)cc1` was 3.9%; that for `CC(C)NC(=O)Nc1cccc2c1O[C@@H](CN(C)S(=O)(=O)c1ccc(F)cc1)[C@@H](C)CN([C@H](C)CO)C2=O` was -7.11%.
As for `COC(=O)C1=C(C)Nc2c(c(=O)n(C)c(=O)n2C)C1c1cccc(OCc2ccccc2)c1` (stereo not given), the inhibition was 7.28%.
Take `COc1ccc(S(=O)(=O)Nc2ccc3c(c2)C(=O)N([C@@H](C)CO)C[C@H](C)[C@H](CN(C)Cc2ccc(C(F)(F)F)cc2)O3)cc1`: the inhibition is 50.5%.
Then `Cc1noc(C)c1S(=O)(=O)Nc1ccc2c(c1)CC(=O)N([C@@H](C)CO)C[C@@H](C)[C@@H](CN(C)C(=O)Nc1ccc(C(F)(F)F)cc1)O2`, with 14.7%.
As for `CC1CCC(C(C)C)C(=O)/C1=C\c1ccc(NC(=O)CCC(=O)O)cc1` (stereo not given), the inhibition is 10%.
With `Cn1c(Cc2csc(N)n2)nnc1SC/C=C/c1ccccc1`, the inhibition was 23.5%.
The value for `Cc1c(CCC(=O)O)c(=O)oc2cc(OCc3ccc(Br)cc3)ccc12` was 19.3%.
The value for `COc1cc([C@H]2OC[C@H]3[C@@H]2CO[C@@H]3c2cc(OC)c(O[C@@H]3O[C@H](CO)[C@@H](O)[C@H](O)[C@H]3O)c(OC)c2)cc(OC)c1O` was -2.62%; that for `C[C@@H]1CN([C@@H](C)CO)C(=O)c2cc(NC(=O)Nc3cccc4ccccc34)ccc2O[C@@H]1CN(C)Cc1ccc(-c2ccccc2)cc1` was 109% (active).
The value for `C[C@H]1CN([C@@H](C)CO)C(=O)Cc2cc(N(C)C)ccc2O[C@@H]1CN(C)Cc1ccc(-c2ccccc2)cc1` was 65.8%.
